Screening data from PubChem BioAssay.
Compounds with a hit are over-represented: about 1.4% of the library has one in this group of screens.
AMA1 RON2 block: disrupts binding of P. falciparum AMA1 to RON2 | AlphaScreen AMA1-biotinylated RON2 peptide binding | Potency, µM (highest dose often 58.2 µM), for inactives: at the highest dose activity change, negative = inhibition, hits mostly inhibitors | hit rate 0.2% among 360,000;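 note: 0% = vehicle wells and -100% = peptide control; nearly all actives have a fitted effect of over 45% in size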
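AMA1 (3D7) with his tag at 25 nM final met compounds first, then biotinylated RON2 peptide at 25 nM; detection used donor plus acceptor beads, 10 µg/mL apiece, read by AlphaScreen after 30 min at room temperature.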
AmpC no deterg: blocks E. coli AmpC beta-lactamase in detergent-free assay. AID 485341. hit rate 0.52% among 330,000. Potency, µM (highest dose often 57.1 µM), for inactives: at the highest dose activity change, negative = inhibition, hits mostly inhibitors. AmpC nitrocefin hydrolysis, absorbance 480 nm, 0.0001% Triton;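 note: plate controls were no compound for no effect and no enzyme for full effect; nearly all actives have a fitted effect of over 20% in size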
Target sequence (P00811 whole entry, looked up): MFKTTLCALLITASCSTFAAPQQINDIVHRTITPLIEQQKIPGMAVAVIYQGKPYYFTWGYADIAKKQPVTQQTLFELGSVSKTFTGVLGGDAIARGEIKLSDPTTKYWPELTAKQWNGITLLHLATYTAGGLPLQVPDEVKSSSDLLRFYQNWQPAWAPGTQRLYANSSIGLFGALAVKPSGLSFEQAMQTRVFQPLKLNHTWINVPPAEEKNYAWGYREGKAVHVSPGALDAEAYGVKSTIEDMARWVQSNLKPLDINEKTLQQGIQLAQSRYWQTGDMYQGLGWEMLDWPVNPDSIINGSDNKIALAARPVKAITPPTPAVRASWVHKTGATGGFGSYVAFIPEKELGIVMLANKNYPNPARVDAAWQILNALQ
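20 mM phosphate pH 7.0 + 0.01% (detergent screen) or 0.0001% Triton X-100; 5.3 nM AmpC reagent; cpd preinc 15 min RT; nitrocefin (800 uM stock) to start; A480 q20 s × 4 min; Activity was normalised to no-enzyme and no-compound control wells.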
VACV Venus inh: vaccinia inhibition (Venus reporter); Potency, µM (titrated, usually from 36.5 µM), for the others: at the top dose activity change, negative = inhibition, usual class: inhibitors; AID 720580; Vaccinia virus Venus reporter expression, fluorescence; hit rate 0.46% among 330,000; calls by dose curve; tested in A549 cells; note: % is set by controls: 0 for no effect and ±100 for the full control effect; nearly all actives have a fitted effect of over 30% in size
SARS PLpro yeast: inhibitors of SARS-CoV papain-like protease in yeast; AID 485353; S. cerevisiae expressing SARS-CoV PLpro, growth rescue; hit rate 0.19% among 330,000; Potency, µM (doses to about 32.9 µM), without a hit: top-dose activity, positive = growth rescue, hits mostly activators; calls by dose curve; note: 0% is about no effect; nearly all actives have a fitted effect of over 55% in size
Vaccinia mCherry: vaccinia inhibition (mCherry reporter); Potency, µM (highest dose often 36.5 µM), without a hit: at the top dose activity change, negative = inhibition, usual class: inhibitors; AID 720579; hit rate 0.63% among 310,000; Vaccinia virus mCherry reporter infection, fluorescence; calls by dose curve; tested in A549 cells; note: % is set by controls: 0 for no effect and ±100 for the full control effect; nearly all actives have a fitted effect of over 35% in size
AmpC detergent: blocks E. coli AmpC beta-lactamase in detergent assay | Potency, µM (titrated, usually from 114 µM), without a hit: top-dose activity change, negative = inhibition, most hits filed as inhibitors | P00811 | hit rate 0.041% among 370,000 | AmpC hydrolysis of nitrocefin, absorbance 480 nm, 0.01% Triton;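 note: 0% = no-compound wells and -100% = no-enzyme wells; nearly all actives have a fitted effect of over 25% in size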
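AmpC (5.3 nM in the dispensed reagent) in 20 mM phosphate pH 7.0 with 0.01% (detergent screen) or 0.0001% Triton X-100 was preincubated with compounds for 15 min at room temperature. Nitrocefin was then added from an 800 uM solution, and hydrolysis was followed at 480 nm.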
Active calls of the source: *; i = inactive; ? = inconclusive; · = no result given; [ ] = another dose, or the depositor's remark. Unless noted, calls come from the whole dose curve; as a rule, active = well fitted curve in the direction sought with a large enough effect; inconclusive = small, poorly fitted or top-dose-only effect, or another doubt; inactive = no such curve, though single readings can be large; an effect the other way counts as inactive or inconclusive. Potency is the fitted concentration of half-maximal effect.

SMILES | AMA1 RON2 block | AmpC no deterg | VACV Venus inh | SARS PLpro yeast | Vaccinia mCherry | AmpC detergent
CC(C)(O)/C=C/C(=O)[C@](C)(O)C1[C@H](O)C[C@@]2(C)C3CC=C4C(C[C@H](O)[C@@H](O)C4(C)C)[C@]3(C)C(=O)C[C@]12C (stereo partly drawn) | -3.9% | 2.1% | 1.58µM* | 1.6% | ? | ·
COc1ccc(/C=C/C(=O)NCC2Cc3cccc(-c4nc(C)cnc4C)c3O2)cc1OC (stereo not drawn) | · | · | -8.9% | · | i | ·
O=C(C[N+]1(CCO)CCOCC1)c1cccs1 | · | · | -6.4% | · | -9.4% | ·
O=c1c(-c2ccc(O)cc2)coc2cc(O)cc(O)c12 | 7.8% | -42.1% | ? | 1.4% | 11.2µM* | -1.6%
O=C1C(=Cc2ccc(Cl)cc2)Cc2ccccc21 | -1.3% | · | 16.1% | · | 26.2% | ·
CCN(CC)S(=O)(=O)c1cc(NC(=O)C2=COCCO2)ccc1Cl | -2.1% | -3.2% | -15.5% | -0.1% | -2.0% | 0.0%
COc1ccc(N(CC(=O)NCc2ccc(Cl)cc2)S(=O)(=O)c2c(C)nn(C)c2C)cc1 | -9.7% | 163.9% | · | -5.8% | · | -1.8%
O=C(NNC(=O)c1cccnc1SCc1cccc([N+](=O)[O-])c1)c1ccccn1 | 42.8% | -16.7% | ? | -2.0% | 3.98µM* | -3.5%
O=C(NCC1CCC2(CCN(Cc3cnn(-c4ccc(F)cc4)c3)CC2)O1)c1ccccc1 (stereo not drawn) | · | · | -13.4% | · | i | ·
Fc1cccc(F)c1CN1CCN(c2ccc(Cl)cc2)CC1 | ? | -9.7% | -12.5% | -0.3% | -13.8% | -8.6%
CCN(CC(=O)Nc1ccc(NC(C)=O)cc1)C(=O)/C=C/c1cn(-c2ccccc2)nc1-c1cccs1 | -3.5% | 25.1µM* | -27.8% | 2.4% | -7.5% | ?
Cc1cnc(-n2ncc(C(=O)NCC(C)(C)N3CCOCC3)c2C)nc1-c1cccs1 | · | · | 9.7% | · | -8.1% | ·
CCn1c(C)nc2cc(C(=O)N/N=C/c3ccc(O)c(O)c3O)ccc21 | 14.1µM* | -1.1% | 0.9% | -2.1% | -11.7% | 1.6%
COc1cccc(CNC(=O)c2c(OC)cc(=O)n3c2CCN(C(=O)c2ccc(Cl)cc2)CC3)c1 | · | · | 0.0% | · | i | ·
C(=N\n1c2ccccc2c2ccccc21)/c1ccccc1 | -24.5% | -18.7% | -7.3% | -1.1% | i | -2.0%
COC(=O)C1=C(C)N(Cc2ccc(C)cc2)C(=O)/C1=C\c1ccc(O)c(OC)c1 | ? | -32.5% | ? | 3.1% | · | ?
Cc1cc(Nc2cc(F)ccc2C)n2ncnc2n1 | -1.9% | 28.2µM* | -7.6% | 23.9% | -16.8% | -4.0%
OC[C@H]1OC([S-])[C@H](O)[C@@H](O)[C@@H]1O.[Au+] (stereo partly drawn) | · | · | -0.5% | · | -14.6% | ·
CC1CCC(NC(=O)C2(C)CCC(=O)N2Cc2cccnc2)CC1 (stereo not drawn) | -5.9% | 44.7µM* | -5.4% | -0.2% | -13.3% | ?
O=C(N/N=C/c1cccc([N+](=O)[O-])c1)C1COc2ccccc2O1 (stereo not drawn) | 38.3% | -28.9% | -13.8% | -6.0% | 0.4% | -0.3%
O=c1[nH]nc(SCCS(=O)(=O)c2ccc(F)cc2)n1-c1ccccc1 | -21.8% | -9.4% | 2.24µM* | 0.4% | 1.26µM* | 4.6%
COc1cccc(Nc2nc(N)nc(CCl)n2)c1 | 6.9% | -26.0% | ? | -0.6% | 10µM* | 3.9%
CC1CC(C)(C)NC(=S)N1CC(=O)NCc1ccc(F)cc1 (stereo not drawn) | -3.4% | -5.9% | -4.0% | 3.0% | -3.5% | -2.3%
O=C1S/C(=C/c2ccccc2)C(=O)N1CC(O)Cn1c2ccccc2c2ccccc21 (stereo not drawn) | -12.8% | 15.8µM* | -26.3% | -4.2% | -11.8% | -11.6%
COc1ccc(-c2cccc3c2OC(CNC(=O)c2ccccc2-n2cccn2)C3)nn1 (stereo not drawn) | · | · | 7.8% | · | -6.4% | ·
SMILES | AMA1 RON2 block | AmpC no deterg | VACV Venus inh | SARS PLpro yeast | Vaccinia mCherry | AmpC detergent
Cn1c(=O)c2c(-c3ccc(C(C)(C)C)cc3)n(N3CCOCC3)cc2n(C)c1=O | 2.1% | -10.3% | 6.8% | 2.1% | -2.3% | 35.5µM*
Cn1c(SCC(=O)NNC(=O)c2ccccc2O)nnc1-c1ccccc1 | -0.1% | -7.4% | -1.8% | ? | ? | -4.9%
CCOc1ccc(NCc2nnc(SCc3ccccc3Cl)n2-c2ccccc2)cc1 | 26.7µM* | 45.5% | · | -16.1% | · | 3.7%
O=C(Cc1cccs1)NCCSc1c(-c2ccc(Cl)cc2)[nH]c2ccccc12 | -6.3% | -14.3% | 12.6µM* | -2.8% | 11.2µM* | ?
Nc1nc2ncc(=O)[nH]c2c(=O)[nH]1 | · | · | 0.0% | · | i | ·
CCCc1cc(=O)[nH]c(SCC(=O)Nc2nc(-c3ccccc3)cs2)n1 | 6.7% | 12.6µM* | -2.7% | -0.2% | -3.9% | 1.8%
Cc1oc(-c2ccccc2NC(=O)c2ccsc2)nc1CN(C)Cc1ccc2c(c1)CCCN2C | · | · | -12.3% | · | -1.5% | ·
CCC(C(=O)Nc1cc(C)ccc1C)n1c(=O)c(C(F)(F)F)nc2ccccc21 (stereo not drawn) | · | · | -6.6% | · | -3.1% | -0.8%
Cc1ccc2oc(C(Cl)(Cl)Cl)cc(=O)c2c1 | -1.9% | -19.1% | ? | -8.4% | 11.2µM* | ?
Cc1cnc(C)c(Nc2nc(C(N)Cc3ccc(C(F)(F)F)cc3)cs2)n1 (stereo not drawn) | 32.0% | · | ? | · | 11.2µM* | ·
Cc1cc(C(=O)Nc2c(C)n(C)n(-c3ccccc3)c2=O)c(C)o1 | 1.4% | 0.159µM* | · | 2.3% | · | 2.6%
CC(=O)Nc1cc(C(=O)N2CCN(C(=O)c3ccco3)CC2)cc2ncn(CCc3ccccn3)c12 | · | · | -2.2% | · | -12.0% | ·
Cc1[nH]n(-c2ccccc2)c(=O)c1/C=N/NC(=O)COc1ccccc1[N+](=O)[O-] | 84.4% | -30.8% | · | 14.1µM* | · | -7.0%
O=C(C[n+]1cccc(I)c1)c1ccc(F)cc1 | · | · | -12.5% | · | -6.7% | ·
Fc1ccc(C2=Nc3cccc4cccc(c34)N2)cc1 | 2.1% | -9.1% | -4.7% | 0.5% | -2.1% | -3.9%
FC(F)(F)C1=Nc2cccc3cccc(c23)N1 | ? | 8.91µM* | 0.7% | 0.4% | -12.9% | ?
CN(CCO)C(=O)c1cn(C2CCCN(Cc3cccc4ccccc34)C2)nn1 (stereo not drawn) | · | · | -5.7% | · | -6.1% | ·
CN(C)CCNc1ncnc2c1sc1nc(-c3ccccc3)c3c(c12)CCCC3 | -18.8% | 185.2% | 10µM* | -1.6% | ? | 3.7%
